Measured values from PubChem BioAssay (NCATS).
Records with an inconclusive call do not appear. Calls of active or inactive are those of the source. Calls come from the whole dose curve; as a rule, active = well fitted curve in the direction sought with a large enough effect; inconclusive = small, poorly fitted or top-dose-only effect, or another doubt; inactive = no such curve, though single readings can be large; an effect the other way counts as inactive or inconclusive.

Columns and labels:
MCC-13 = assay: qHTS assay to identify novel small-molecules to repurpose for Merkel cell carcinoma treatment (AID 1296009); settings: MCC and control cell lines, CellTiter-Glo viability, 72 h; series mostly up to 46 µM; note: nearly all actives have a fitted effect of over 60% in size
Procedure, shortened: (§1)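 Cell viability, measured as CellTiter-Glo luminescence, was normalized between DMSO and no-cell wells. The cells had been exposed to 8- or 11-point compound dilutions for 72 hr at 37 degree celsius.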

MCC-26 = assay: as above; settings: MCC and control cell lines, CellTiter-Glo viability, 72 h; series mostly up to 46 µM
Procedure, shortened: as §1

MKL-2 = assay: as above; settings: MCC and control cell lines, CellTiter-Glo viability, 72 h; series mostly up to 46 µM
Procedure, shortened: as §1

C33A = assay: Primary qHTS to identify gynecologic anti-cancer compounds using libraries of approved drugs and bioactive compounds (AID 1345084); settings: Gynecologic cancer cell panel viability, ATPlite luminescence, 48 h; series mostly up to 57.5 µM; note: nearly all actives have a fitted effect of over 55% in size
Procedure, shortened: (§2)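 ATP-based viability (ATPlite), 1,000 cells/well, 16 h pre-incubation, 48 h compound at 37 C, 5% CO2, 15 min RT before read.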

CAOV3 = assay: as above; settings: Gynecologic cancer cell panel viability, ATPlite luminescence, 48 h; series mostly up to 57.5 µM
Procedure, shortened: as §2

CASKI = assay: as above; settings: Gynecologic cancer cell panel viability, ATPlite luminescence, 48 h; series mostly up to 57.5 µM
Procedure, shortened: as §2

Es-2 = assay: as above; settings: Gynecologic cancer cell panel viability, ATPlite luminescence, 48 h; series mostly up to 57.5 µM
Procedure, shortened: as §2

HeLa = assay: as above; settings: Gynecologic cancer cell panel viability, ATPlite luminescence, 48 h; series mostly up to 57.5 µM
Procedure, shortened: as §2

Hek293T = assay: as above; settings: Gynecologic cancer cell panel viability, ATPlite luminescence, 48 h, control line for the selectivity index; series mostly up to 57.5 µM
Procedure, shortened: as §2

JEG-3 = assay: as above; settings: Gynecologic cancer cell panel viability, ATPlite luminescence, 48 h; series mostly up to 57.5 µM
Procedure, shortened: as §2

OV90 = assay: as above; settings: Gynecologic cancer cell panel viability, ATPlite luminescence, 48 h; series mostly up to 57.5 µM
Procedure, shortened: as §2

PA-1 = assay: as above; settings: Gynecologic cancer cell panel viability, ATPlite luminescence, 48 h; series mostly up to 57.5 µM
Procedure, shortened: as §2

SKOV3 = assay: as above; settings: Gynecologic cancer cell panel viability, ATPlite luminescence, 48 h; series mostly up to 57.5 µM
Procedure, shortened: as §2

Tov-21-G = assay: as above; settings: Gynecologic cancer cell panel viability, ATPlite luminescence, 48 h; series mostly up to 57.5 µM
Procedure, shortened: as §2

Tov112D = assay: as above; settings: Gynecologic cancer cell panel viability, ATPlite luminescence, 48 h; series mostly up to 57.5 µM
Procedure, shortened: as §2

MKL-1 = assay: qHTS assay to identify novel small-molecules to repurpose for Merkel cell carcinoma treatment (AID 1296009); settings: MCC and control cell lines, CellTiter-Glo viability, 72 h; series mostly up to 46 µM; note: nearly all actives have a fitted effect of over 60% in size
Procedure, shortened: as §1

UISO = assay: as above; settings: MCC and control cell lines, CellTiter-Glo viability, 72 h; series mostly up to 46 µM
Procedure, shortened: as §1

WaGa = assay: as above; settings: MCC and control cell lines, CellTiter-Glo viability, 72 h; series mostly up to 46 µM
Procedure, shortened: as §1

NIH3T3 = assay: as above; settings: MCC and control cell lines, CellTiter-Glo viability, 72 h; series mostly up to 44.8 µM
Procedure, shortened: as §1

[1] = Drug repurposing screens with cells derived from glioblastoma tumor samples (AID 1345199); settings: GBM patient neurospheres viability, ATP luminescence, 48 h; note: nearly all actives have a fitted effect of over 40% in size
Procedure, shortened: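 Primary testing used CD133+ neurospheres from four GBM patients, seven concentrations, 48 h exposure and ATP-based viability; confirmation added three slower-growing patient lines.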

[2] = at 45.9 µM (top of the series), tumour line B
% is set by controls: 0 for no effect and ±100 for the full control effect; potency is the fitted concentration of half-maximal effect.

CCCCC[C@H](O)C=C[C@H]1[C@H](O)CC(=O)[C@H]1CC=CCCCC(=O)O
active: Potency (MKL-2) 16.6 µM
inactive: Potency (MCC-13) | Potency (MCC-26) | Potency (C33A) | Potency (CAOV3) | Potency (CASKI) | Potency (Es-2) | Potency (HeLa) | Potency (Hek293T) | Potency (JEG-3) | Potency (OV90) | Potency (PA-1) | Potency (SKOV3) | Potency (Tov-21-G) | Potency (Tov112D)

CC1C(=O)OC2C(O)C34C5CC(C(C)(C)C)C36C(OC(=O)C6O)OC4(C(=O)O5)C12O (stereo unspecified)
inactive: Potency (MCC-13) | Potency (MCC-26) | Potency (MKL-1) | Potency (UISO)

CNc1nc(-c2ccc3c(N)n[nH]c3c2)cc(N2C[C@@H](C(=O)NC3CCCCC3)CC[C@@H]2C)n1
inactive: Potency (MCC-13) | Potency (MCC-26) | Potency (MKL-1) | Potency (UISO) | Potency (WaGa)

NS(=O)(=O)c1ccc(Nc2nc(OCC3CCCCC3)c3[nH]cnc3n2)cc1
active: Potency (UISO) 2.35 µM | Potency (Tov-21-G) 15.8 µM
inactive: Potency (MCC-13) | Potency (MCC-26) | Potency (MKL-2) | Potency (C33A) | Potency (CASKI) | Potency (Es-2) | Potency (HeLa) | Potency (Hek293T) | Potency (JEG-3) | Potency (OV90) | Potency (PA-1) | Potency (Tov112D)

COc1cc([C@H]2Oc3cc([C@H]4Oc5cc(O)cc(O)c5C(=O)[C@H]4O)ccc3O[C@H]2CO)ccc1O
inactive: Potency (MCC-13) | Potency (MCC-26) | Potency (MKL-1) | Potency (UISO) | Potency (WaGa)

O=C(O)CCNc1cc(N2CCc3ccccc3CC2)nc(-c2ccccn2)n1
inactive: Potency (MCC-13) | Potency (MCC-26) | Potency (MKL-1) | Potency (C33A) | Potency (CAOV3) | Potency (CASKI) | Potency (Es-2) | Potency (HeLa) | Potency (Hek293T) | Potency (JEG-3) | Potency (OV90) | Potency (PA-1) | Potency (SKOV3) | Potency (Tov-21-G) | Potency (Tov112D)
active: Potency (UISO) 14.8 µM

COc1cc2nccc(Oc3ccc(NC(=O)Nc4ccc(F)cc4F)c(F)c3)c2cc1OC
inactive: Potency (MCC-13) | Potency (MCC-26) | Potency (MKL-2) | Potency (UISO) | Potency (WaGa)

Cc1ccc2c(c1)C(=O)[C@]1(O)CCN(c3ccccc3)C1=N2
inactive: Potency (MCC-13) | Potency (MCC-26) | Potency (MKL-2) | Potency (UISO) | Potency (C33A) | Potency (CASKI) | Potency (Es-2) | Potency (HeLa) | Potency (Hek293T) | Potency (JEG-3) | Potency (OV90) | Potency (PA-1) | Potency (SKOV3) | Potency (Tov112D)

CCCC1OC2C[C@@H]3[C@H]4CCC5=CC(=O)C=C[C@]5(C)[C@H]4C(O)C[C@]3(C)[C@]2(C(=O)CO)O1 (stereo partly specified)
inactive: Potency (MCC-13) | Potency (MCC-26) | Potency (MKL-1) | Potency (UISO) | Potency (WaGa)

N=C1SC(=Cc2ccc(-c3ccc4c(c3)C(=O)NC4=O)o2)C(=O)N1c1ccc(Br)cc1
inactive: Potency (MCC-13) | Potency (MCC-26) | Potency (MKL-1) | Potency (UISO) | Potency (WaGa)

CN(C)S(=O)(=O)c1ccc2c(c1)C(=Cc1cc3c([nH]1)CCCC3)C(=O)N2
inactive: Potency (MCC-13) | Potency (MCC-26) | Potency (MKL-2) | Potency (UISO) | Potency (WaGa)

Cc1nn(Cc2ccccc2Cl)c(C)c1CN(C)CC(O)COc1ccc(Cl)cc1 (stereo unspecified)
inactive: Potency (MCC-13) | Potency (MCC-26) | Potency (MKL-1) | Potency (WaGa)

CN(C)N=Nc1nc[nH]c1C(N)=O
inactive: Potency (MCC-13) | Potency (MCC-26) | Potency (MKL-1) | Potency (UISO)

CN(C(Cc1ccc(OS(=O)(=O)c2cccc3cnccc23)cc1)C(=O)N1CCN(c2ccccc2)CC1)S(=O)(=O)c1cccc2cnccc12 (stereo unspecified)
inactive: Potency (MCC-13) | Potency (MCC-26) | Potency (MKL-1)
active: Potency (UISO) 7.43 µM

Fc1ccc(CNc2ncnc3ccc(F)cc23)cc1
inactive: Potency (MCC-13) | Potency (MCC-26) | Potency (MKL-2) | Potency (CAOV3) | Potency (CASKI) | Potency (Es-2) | Potency (HeLa) | Potency (JEG-3) | Potency (Tov-21-G) | Potency (Tov112D)

NC1(C(=O)N[C@@H](CCO)c2ccc(Cl)cc2)CCN(c2ncnc3[nH]ccc23)CC1
inactive: Potency (MCC-13) | Potency (MCC-26) | Potency (MKL-1) | Potency (NIH3T3) | Potency (Es-2) | Potency (HeLa) | Potency (OV90) | Potency (Tov112D)
active: Potency (C33A) 2.51 µM | Potency (Tov-21-G) 0.794 µM

O=C(Nc1cccc2c(=O)cc(-c3nn[nH]n3)oc12)c1ccc(OCCCCc2ccccc2)cc1
inactive: Potency (MCC-13) | Potency (MCC-26) | Potency (MKL-1) | Potency (WaGa) | Potency (C33A) | Potency (CAOV3) | Potency (CASKI) | Potency (HeLa) | Potency (Hek293T) | Potency (JEG-3) | Potency (PA-1) | Potency (SKOV3) | Potency (Tov-21-G) | Potency (Tov112D) | activity, negative = cell killing [1, 2] 1.64% | activity, negative = cell killing ([1]; at 45.9 µM (top of the series), tumour line D) -5.85% | activity, negative = cell killing ([1]; at 46.1 µM (top of the series), tumour line C) 16%

CCNC(=O)CCCC=CC[C@@H]1[C@H](C=CC(O)CCc2ccccc2)[C@@H](O)C[C@@H]1O (stereo partly specified)
inactive: Potency (MCC-13) | Potency (MCC-26) | Potency (MKL-1) | Potency (UISO) | Potency (WaGa)

N#CC(c1ccc(Cl)cc1)c1c(Cl)cc(-n2ncc(=O)[nH]c2=O)cc1Cl (stereo unspecified)
inactive: Potency (MCC-13) | Potency (MCC-26) | Potency (UISO) | activity, negative = cell killing [1, 2] -18.3%
active: Potency (WaGa) 13.2 µM | Potency ([1]; tumour line C) 16.4 µM

CC[C@H](C)n1cc(C)c2c(C(=O)NCc3c(C)cc(C)[nH]c3=O)cc(-c3ccc(N4CCNCC4)nc3)cc21
inactive: Potency (MCC-13) | Potency (MKL-1) | Potency (MKL-2) | Potency (NIH3T3) | Potency (UISO) | Potency (WaGa)

C[C@@H]1CC=CC=CC=CC=C[C@@H](O[C@@H]2O[C@H](C)[C@@H](O)[C@H](N)[C@H]2O)C[C@@H]2O[C@](O)(C[C@@H](O)C[C@@H]3O[C@@H]3C=CC(=O)O1)C[C@H](O)[C@@H]2C(=O)O
inactive: Potency (MCC-13) | Potency (MKL-1) | Potency (MKL-2) | Potency (UISO) | Potency (WaGa)

CN[C@H]1[C@@H](O[C@@H]2[C@H](O[C@@H]3[C@@H](O)[C@@H](O)[C@@H](N=C(N)N)[C@@H](O)[C@@H]3N=C(N)N)O[C@H](C)[C@@]2(O)C=O)O[C@@H](CO)[C@@H](O)[C@H]1O
inactive: activity change, negative = cytotoxicity (MCC-13) 0.63% [at 9.22 µM] | activity change, negative = cytotoxicity (MKL-1) 0.557% [at 9.22 µM] | activity change, negative = cytotoxicity (MKL-2) 13.1% [at 9.22 µM] | activity change, negative = cytotoxicity (UISO) -3% [at 9.22 µM] | activity change, negative = cytotoxicity (WaGa) 11.2% [at 9.22 µM]

CCOC(=O)[C@@H](N)CCC(=O)N[C@@H](CSCc1ccccc1)C(=O)N[C@@H](C(=O)OCC)c1ccccc1
inactive: Potency (MCC-13) | Potency (MCC-26) | Potency (UISO) | Potency (WaGa)

Cc1nc(NC(=O)N2CCC[C@@H]2C(N)=O)sc1-c1csc(C(C)(C)C)n1
inactive: Potency (MCC-13) | Potency (MKL-1) | Potency (MKL-2)
